Source: paper PMC7862700, “An all-to-all approach to the identification of sequence-specific readers for epigenetic DNA modifications on cytosine”

Legend:
Assay in all cases: DAPPL (digital affinity profiling via proximity ligation, sequencing); 10 mM Tris-HCl pH 7.5, 50 mM NaCl, 1 mM DTT, 4% glycerol, room temperature, 30 min; GST-TFs on glutathione beads, 16-mer random dsDNA library, 0.1% formaldehyde crosslink after washing; high values mean tight binding
Conditions in all cases: protein: recombinant; tags: N-terminal GST; dsDNA, one strand shown
FLI1 = biological target: T1, FLI1 (Homo sapiens, UniProt Q01543 1-452)
T1 sequence: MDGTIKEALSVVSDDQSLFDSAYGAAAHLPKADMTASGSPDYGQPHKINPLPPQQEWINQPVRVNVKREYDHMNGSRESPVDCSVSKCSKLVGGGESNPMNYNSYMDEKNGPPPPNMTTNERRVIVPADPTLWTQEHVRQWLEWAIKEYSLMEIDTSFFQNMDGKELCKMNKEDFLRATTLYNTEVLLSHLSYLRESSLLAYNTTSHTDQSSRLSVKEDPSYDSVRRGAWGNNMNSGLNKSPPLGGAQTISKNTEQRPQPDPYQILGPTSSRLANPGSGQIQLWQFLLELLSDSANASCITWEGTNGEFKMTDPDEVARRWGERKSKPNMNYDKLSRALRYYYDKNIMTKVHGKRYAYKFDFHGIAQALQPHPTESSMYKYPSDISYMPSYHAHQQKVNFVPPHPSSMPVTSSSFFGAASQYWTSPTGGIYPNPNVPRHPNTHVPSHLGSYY
Summary of the method: (§1)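 Sequencing on an Illumina NextSeq500 followed washing, crosslinking with 0.1% formaldehyde, proximity ligation (BsaI/T4 ligase, 1 h, 37 °C) and PCR amplification of pools that had been incubated for 30 min at room temperature with 200 nmole of a random double-stranded 16-mer DNA library in Tris/NaCl/DTT/glycerol buffer. Each pool held DNA-barcoded human transcription factors, expressed in yeast as GST fusions and captured on glutathione beads, plus a tag-only sample. Binding signal is a hexamer's read frequency for a factor divided by its frequency in the tag-only sample.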

ELK1 = biological target: T2, ELK1 (Homo sapiens, UniProt P19419 1-428)
T2 sequence: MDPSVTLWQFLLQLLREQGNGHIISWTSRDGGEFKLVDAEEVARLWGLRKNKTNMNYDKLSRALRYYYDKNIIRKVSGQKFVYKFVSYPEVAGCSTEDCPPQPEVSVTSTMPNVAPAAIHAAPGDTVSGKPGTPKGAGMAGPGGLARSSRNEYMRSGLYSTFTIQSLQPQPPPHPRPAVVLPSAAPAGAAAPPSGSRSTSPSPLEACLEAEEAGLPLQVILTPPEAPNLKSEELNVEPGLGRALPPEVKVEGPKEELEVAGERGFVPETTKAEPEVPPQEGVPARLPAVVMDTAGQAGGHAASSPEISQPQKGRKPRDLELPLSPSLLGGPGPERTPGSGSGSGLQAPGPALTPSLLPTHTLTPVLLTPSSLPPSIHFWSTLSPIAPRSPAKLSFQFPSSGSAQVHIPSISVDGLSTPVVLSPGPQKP
Summary of the method: as §1

GABPA = biological target: T3, GABPA (Homo sapiens, UniProt Q06546 1-454)
T3 sequence: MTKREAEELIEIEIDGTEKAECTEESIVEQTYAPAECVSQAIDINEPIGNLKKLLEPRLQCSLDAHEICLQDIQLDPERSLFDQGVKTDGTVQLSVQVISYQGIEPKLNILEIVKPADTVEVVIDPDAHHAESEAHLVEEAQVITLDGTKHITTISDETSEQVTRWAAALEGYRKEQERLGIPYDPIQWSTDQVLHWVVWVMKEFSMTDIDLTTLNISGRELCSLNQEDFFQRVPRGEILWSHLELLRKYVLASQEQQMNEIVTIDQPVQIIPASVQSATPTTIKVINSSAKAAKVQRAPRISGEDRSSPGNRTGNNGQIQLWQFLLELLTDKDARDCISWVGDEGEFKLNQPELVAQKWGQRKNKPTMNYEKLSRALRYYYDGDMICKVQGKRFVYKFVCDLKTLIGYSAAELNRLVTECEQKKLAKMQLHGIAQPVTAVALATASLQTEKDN
Summary of the method: as §1

ERG = biological target: T4, ERG (Homo sapiens, UniProt P11308 1-479)
T4 sequence: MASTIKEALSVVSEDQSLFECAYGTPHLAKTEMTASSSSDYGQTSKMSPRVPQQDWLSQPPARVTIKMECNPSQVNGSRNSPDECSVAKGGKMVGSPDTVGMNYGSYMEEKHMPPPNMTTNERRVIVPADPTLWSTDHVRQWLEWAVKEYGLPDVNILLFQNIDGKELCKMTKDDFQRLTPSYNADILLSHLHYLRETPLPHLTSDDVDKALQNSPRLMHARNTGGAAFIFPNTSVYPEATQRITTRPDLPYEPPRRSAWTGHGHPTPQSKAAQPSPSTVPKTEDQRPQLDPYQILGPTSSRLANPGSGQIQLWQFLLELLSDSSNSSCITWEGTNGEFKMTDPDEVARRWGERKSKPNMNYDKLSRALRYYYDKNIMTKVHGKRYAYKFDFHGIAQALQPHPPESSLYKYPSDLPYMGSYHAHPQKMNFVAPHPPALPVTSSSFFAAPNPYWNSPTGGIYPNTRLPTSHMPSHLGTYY
Summary of the method: as §1

ELF1 = ELF1 (Homo sapiens, UniProt P32519 1-619)
ELF1, sequence (P32519 whole entry): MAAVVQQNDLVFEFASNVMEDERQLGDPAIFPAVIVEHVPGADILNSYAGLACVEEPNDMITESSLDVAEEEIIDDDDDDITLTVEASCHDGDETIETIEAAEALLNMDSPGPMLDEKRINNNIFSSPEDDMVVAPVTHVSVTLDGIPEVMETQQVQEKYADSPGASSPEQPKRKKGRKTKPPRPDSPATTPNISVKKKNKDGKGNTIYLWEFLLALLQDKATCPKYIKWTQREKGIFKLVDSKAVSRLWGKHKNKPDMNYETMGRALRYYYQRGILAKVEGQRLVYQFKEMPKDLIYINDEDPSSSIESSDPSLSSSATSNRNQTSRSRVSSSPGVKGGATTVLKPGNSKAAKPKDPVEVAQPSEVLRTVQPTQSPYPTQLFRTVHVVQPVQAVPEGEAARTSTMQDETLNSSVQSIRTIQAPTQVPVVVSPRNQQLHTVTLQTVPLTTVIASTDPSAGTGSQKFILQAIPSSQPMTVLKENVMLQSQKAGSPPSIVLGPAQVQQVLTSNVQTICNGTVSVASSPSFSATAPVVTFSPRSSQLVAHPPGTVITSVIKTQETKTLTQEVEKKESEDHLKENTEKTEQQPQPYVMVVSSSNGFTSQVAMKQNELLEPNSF
Summary of the method: as §1

EHF = biological target: T5, EHF (Homo sapiens, UniProt Q9NZC4 1-300)
T5 sequence: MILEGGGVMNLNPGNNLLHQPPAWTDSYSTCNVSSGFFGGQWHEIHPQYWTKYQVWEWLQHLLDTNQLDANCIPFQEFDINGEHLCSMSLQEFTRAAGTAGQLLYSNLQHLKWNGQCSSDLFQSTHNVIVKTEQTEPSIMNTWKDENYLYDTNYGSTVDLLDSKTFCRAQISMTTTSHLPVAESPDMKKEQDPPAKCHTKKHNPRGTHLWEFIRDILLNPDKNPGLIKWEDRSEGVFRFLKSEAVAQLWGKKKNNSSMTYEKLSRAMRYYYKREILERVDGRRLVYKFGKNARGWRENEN
Summary of the method: as §1

SPI1 = SPI1 (Homo sapiens, UniProt P17947 1-270)
Summary of the method: as §1

SPIB = SPIB (Homo sapiens, UniProt Q01892 1-262)
SPIB, sequence (Q01892 whole entry): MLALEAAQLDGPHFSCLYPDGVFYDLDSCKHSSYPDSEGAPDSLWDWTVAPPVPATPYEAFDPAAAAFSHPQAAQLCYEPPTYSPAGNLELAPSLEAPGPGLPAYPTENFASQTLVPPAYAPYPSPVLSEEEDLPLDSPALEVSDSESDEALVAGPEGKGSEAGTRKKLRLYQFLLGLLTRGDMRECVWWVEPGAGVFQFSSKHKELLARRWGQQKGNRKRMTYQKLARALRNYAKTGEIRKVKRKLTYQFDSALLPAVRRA
Summary of the method: as §1

ELK3 = biological target: T6, ELK3 (Homo sapiens, UniProt P41970 1-407)
T6 sequence: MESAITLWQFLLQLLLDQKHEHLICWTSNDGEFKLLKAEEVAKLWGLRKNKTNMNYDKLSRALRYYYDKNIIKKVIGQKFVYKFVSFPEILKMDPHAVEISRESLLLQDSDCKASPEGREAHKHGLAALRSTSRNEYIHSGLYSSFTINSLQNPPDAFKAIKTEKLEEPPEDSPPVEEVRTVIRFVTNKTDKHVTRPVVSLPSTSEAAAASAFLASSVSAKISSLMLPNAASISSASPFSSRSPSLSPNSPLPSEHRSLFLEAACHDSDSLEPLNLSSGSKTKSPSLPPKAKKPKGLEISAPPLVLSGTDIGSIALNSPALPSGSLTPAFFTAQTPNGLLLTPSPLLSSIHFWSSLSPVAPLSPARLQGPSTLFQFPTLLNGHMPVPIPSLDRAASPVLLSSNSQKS
Summary of the method: as §1

FEV = biological target: T7, FEV (Homo sapiens, UniProt Q99581 1-238)
T7 sequence: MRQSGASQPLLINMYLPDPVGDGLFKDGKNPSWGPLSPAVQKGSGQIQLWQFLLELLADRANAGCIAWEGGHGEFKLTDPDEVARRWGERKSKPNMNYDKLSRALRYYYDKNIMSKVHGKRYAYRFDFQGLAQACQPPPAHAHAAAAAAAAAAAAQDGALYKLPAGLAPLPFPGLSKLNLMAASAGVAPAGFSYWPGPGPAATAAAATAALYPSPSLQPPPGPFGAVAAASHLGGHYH
Summary of the method: as §1

ETV5 = ETV5 (Homo sapiens, UniProt P41161 1-510)
ETV5, sequence (P41161 whole entry): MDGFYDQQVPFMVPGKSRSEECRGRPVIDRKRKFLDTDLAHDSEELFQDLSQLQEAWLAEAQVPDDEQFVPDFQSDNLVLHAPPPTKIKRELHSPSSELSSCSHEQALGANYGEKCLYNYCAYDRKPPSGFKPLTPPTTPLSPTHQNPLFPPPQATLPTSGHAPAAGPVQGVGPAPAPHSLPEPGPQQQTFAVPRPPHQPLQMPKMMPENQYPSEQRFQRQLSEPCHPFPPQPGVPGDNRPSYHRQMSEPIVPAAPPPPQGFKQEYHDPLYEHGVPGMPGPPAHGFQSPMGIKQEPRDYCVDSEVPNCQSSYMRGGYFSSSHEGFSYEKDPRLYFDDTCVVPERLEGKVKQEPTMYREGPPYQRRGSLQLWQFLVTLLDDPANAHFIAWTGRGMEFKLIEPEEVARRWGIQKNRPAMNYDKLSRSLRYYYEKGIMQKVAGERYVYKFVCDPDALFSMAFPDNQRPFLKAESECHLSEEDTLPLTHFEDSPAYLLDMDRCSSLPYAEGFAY
Summary of the method: as §1

SPIC = biological target: T8, SPIC (Homo sapiens, UniProt Q8N5J4 1-248)
T8 sequence: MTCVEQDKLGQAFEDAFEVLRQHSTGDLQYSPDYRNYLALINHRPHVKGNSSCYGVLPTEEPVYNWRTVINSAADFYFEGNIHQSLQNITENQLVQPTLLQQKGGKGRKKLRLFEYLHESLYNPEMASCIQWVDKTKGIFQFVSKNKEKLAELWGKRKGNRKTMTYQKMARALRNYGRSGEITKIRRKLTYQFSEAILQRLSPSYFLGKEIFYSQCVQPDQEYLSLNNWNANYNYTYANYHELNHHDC
Summary of the method: as §1

ELF4 = ELF4 (Homo sapiens, UniProt Q99607 1-663)
ELF4, sequence (Q99607 whole entry): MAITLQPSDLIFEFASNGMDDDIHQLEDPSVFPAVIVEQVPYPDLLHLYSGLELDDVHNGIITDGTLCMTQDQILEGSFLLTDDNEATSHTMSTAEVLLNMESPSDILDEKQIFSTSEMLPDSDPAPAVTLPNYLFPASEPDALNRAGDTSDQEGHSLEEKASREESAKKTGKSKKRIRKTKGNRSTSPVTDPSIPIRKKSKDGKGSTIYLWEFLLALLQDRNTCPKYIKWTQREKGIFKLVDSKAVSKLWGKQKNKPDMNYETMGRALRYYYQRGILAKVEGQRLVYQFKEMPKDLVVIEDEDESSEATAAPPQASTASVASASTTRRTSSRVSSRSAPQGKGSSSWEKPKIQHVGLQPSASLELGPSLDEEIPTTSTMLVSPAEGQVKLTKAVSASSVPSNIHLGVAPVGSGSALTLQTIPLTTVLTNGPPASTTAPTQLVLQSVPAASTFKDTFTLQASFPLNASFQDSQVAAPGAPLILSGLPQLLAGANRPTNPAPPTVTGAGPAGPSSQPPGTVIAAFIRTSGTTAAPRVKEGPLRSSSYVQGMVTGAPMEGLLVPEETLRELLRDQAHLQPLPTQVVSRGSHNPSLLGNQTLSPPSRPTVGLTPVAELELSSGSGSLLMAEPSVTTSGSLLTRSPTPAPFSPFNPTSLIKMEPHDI
Summary of the method: as §1

ELK4 = biological target: T9, ELK4 (Homo sapiens, UniProt P28324-2 1-405)
T9 sequence: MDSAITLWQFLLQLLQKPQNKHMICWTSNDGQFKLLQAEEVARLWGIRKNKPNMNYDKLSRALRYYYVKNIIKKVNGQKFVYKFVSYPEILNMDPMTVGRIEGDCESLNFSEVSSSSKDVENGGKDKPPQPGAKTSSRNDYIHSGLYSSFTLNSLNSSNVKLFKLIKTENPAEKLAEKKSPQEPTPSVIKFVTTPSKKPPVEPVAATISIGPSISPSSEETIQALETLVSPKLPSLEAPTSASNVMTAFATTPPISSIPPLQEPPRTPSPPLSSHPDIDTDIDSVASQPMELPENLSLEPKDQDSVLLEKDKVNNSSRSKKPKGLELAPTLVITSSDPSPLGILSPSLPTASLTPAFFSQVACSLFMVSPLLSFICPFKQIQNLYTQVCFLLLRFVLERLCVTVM
Summary of the method: as §1

ETV2 = biological target: T10, ETV2 (Homo sapiens, UniProt O00321 1-342)
T10 sequence: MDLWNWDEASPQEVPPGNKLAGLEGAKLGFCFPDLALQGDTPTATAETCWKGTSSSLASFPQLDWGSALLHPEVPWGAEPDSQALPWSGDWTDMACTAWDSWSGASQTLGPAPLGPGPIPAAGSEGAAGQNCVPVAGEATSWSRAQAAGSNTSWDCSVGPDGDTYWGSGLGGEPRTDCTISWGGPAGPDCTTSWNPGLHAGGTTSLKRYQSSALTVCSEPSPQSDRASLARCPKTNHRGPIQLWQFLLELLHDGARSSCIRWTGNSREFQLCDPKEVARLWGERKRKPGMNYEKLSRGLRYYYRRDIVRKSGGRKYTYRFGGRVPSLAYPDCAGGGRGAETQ
Summary of the method: as §1

ELF3 = biological target: T11, ELF3 (Homo sapiens, UniProt P78545 1-371)
T11 sequence: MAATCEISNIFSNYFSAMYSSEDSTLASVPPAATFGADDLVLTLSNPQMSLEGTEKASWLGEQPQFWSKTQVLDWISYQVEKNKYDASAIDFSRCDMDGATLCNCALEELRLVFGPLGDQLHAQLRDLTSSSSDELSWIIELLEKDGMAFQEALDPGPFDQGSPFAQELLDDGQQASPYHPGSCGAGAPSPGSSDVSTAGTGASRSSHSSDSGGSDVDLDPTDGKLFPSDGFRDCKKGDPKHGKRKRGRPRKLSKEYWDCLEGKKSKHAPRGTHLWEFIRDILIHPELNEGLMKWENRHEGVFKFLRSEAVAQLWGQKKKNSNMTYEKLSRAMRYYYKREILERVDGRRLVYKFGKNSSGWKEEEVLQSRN
Summary of the method: as §1

ETV1 = ETV1 (Homo sapiens, UniProt P50549 1-477)
ETV1, sequence (P50549 whole entry): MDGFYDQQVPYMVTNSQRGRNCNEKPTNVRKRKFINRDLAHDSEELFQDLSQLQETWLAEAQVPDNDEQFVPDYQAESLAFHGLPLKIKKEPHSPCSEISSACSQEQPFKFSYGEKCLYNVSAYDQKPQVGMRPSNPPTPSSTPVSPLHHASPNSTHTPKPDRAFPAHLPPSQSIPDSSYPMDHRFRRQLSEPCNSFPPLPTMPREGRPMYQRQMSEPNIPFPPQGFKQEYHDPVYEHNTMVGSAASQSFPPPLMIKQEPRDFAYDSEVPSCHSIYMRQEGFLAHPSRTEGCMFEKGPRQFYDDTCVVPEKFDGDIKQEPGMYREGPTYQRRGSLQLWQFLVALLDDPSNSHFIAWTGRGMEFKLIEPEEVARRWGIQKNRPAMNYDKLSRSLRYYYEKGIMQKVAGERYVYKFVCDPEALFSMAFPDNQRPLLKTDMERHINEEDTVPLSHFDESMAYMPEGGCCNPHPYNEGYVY
Summary of the method: as §1

Sequence | binding signal (FLI1) | binding signal (ELK1) | binding signal (GABPA) | binding signal (ERG) | binding signal (ELF1) | binding signal (EHF) | binding signal (SPI1) | binding signal (SPIB) | binding signal (ELK3) | binding signal (FEV) | binding signal (ETV5) | binding signal (SPIC) | binding signal (ELF4) | binding signal (ELK4) | binding signal (ETV2) | binding signal (ELF3) | binding signal (ETV1)
CACAAT | 1.12 fold enrichment (6-mer frequency, TF over GST control) | 1.07 fold enrichment (6-mer frequency, TF over GST control) | 1.12 fold enrichment (6-mer frequency, TF over GST control) | 1.11 fold enrichment (6-mer frequency, TF over GST control) | 1.17 fold enrichment (6-mer frequency, TF over GST control) | 1.07 fold enrichment (6-mer frequency, TF over GST control) | 1.02 fold enrichment (6-mer frequency, TF over GST control) | 1.16 fold enrichment (6-mer frequency, TF over GST control) | 1.26 fold enrichment (6-mer frequency, TF over GST control) | 1.06 fold enrichment (6-mer frequency, TF over GST control) | 1.1 fold enrichment (6-mer frequency, TF over GST control) | 1.13 fold enrichment (6-mer frequency, TF over GST control) | 1.09 fold enrichment (6-mer frequency, TF over GST control) | 1.12 fold enrichment (6-mer frequency, TF over GST control) | 1.06 fold enrichment (6-mer frequency, TF over GST control) | 1.19 fold enrichment (6-mer frequency, TF over GST control) | 1.09 fold enrichment (6-mer frequency, TF over GST control)
GATGCA | 1.15 fold enrichment (6-mer frequency, TF over GST control) | 1.14 fold enrichment (6-mer frequency, TF over GST control) | 1.18 fold enrichment (6-mer frequency, TF over GST control) | 1.11 fold enrichment (6-mer frequency, TF over GST control) | 1.06 fold enrichment (6-mer frequency, TF over GST control) | 1.2 fold enrichment (6-mer frequency, TF over GST control) | 1.06 fold enrichment (6-mer frequency, TF over GST control) | 1.23 fold enrichment (6-mer frequency, TF over GST control) | 1.16 fold enrichment (6-mer frequency, TF over GST control) | 1.12 fold enrichment (6-mer frequency, TF over GST control) | 1.13 fold enrichment (6-mer frequency, TF over GST control) | 1.17 fold enrichment (6-mer frequency, TF over GST control) | 1.23 fold enrichment (6-mer frequency, TF over GST control) | 1.19 fold enrichment (6-mer frequency, TF over GST control) | 1 fold enrichment (6-mer frequency, TF over GST control) | 1.16 fold enrichment (6-mer frequency, TF over GST control) | 1.04 fold enrichment (6-mer frequency, TF over GST control)
